Among the test systems are HCT-15 colon; SNB-75 CNS; U251 CNS; PC-3 prostate; SK-MEL-5 melanoma; UACC-62 melanoma; SK-MEL-28 melanoma; SK-MEL-2 melanoma; EKVX NSCLC; SN12C renal; UO-31 renal; TK-10 renal; ACHN renal; CAKI-1 renal; A498 renal; CCRF-CEM leukemia; MOLT-4 leukemia; SNB-19 CNS; LOX IMVI melanoma; HT29 colon.
Common to all, as to assay: NCI-60 one-dose screen, 48 h (100 = growth as untreated, 0 = no growth, -100 = all killed)
What all share (conditions): 10 µM unless noted

This is part of a sample that, as a whole, favours compounds with a hit. Of some 83,000 tested, about 20% had one in any assay.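 Compound tested at a single concentration for 48 hours in 96-well plates; a percent growth value below 10 was scored as active.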 Values without a mark were called inactive. The source made the active and inactive calls.

Regarding `CCN1/C(=C\c2cc[n+](CC)c3ccccc23)C=Cc2ccccc21`, the growth in the assay with HCT-15 colon was 29.7%; in the assay with SNB-75 CNS, 14.3%; with U251 CNS, 17%; in the assay with PC-3 prostate, 11.4%; in the assay with SK-MEL-5 melanoma, -74.4% (active); in the assay on UACC-62 melanoma, -21.4% (active). The growth was 3% (active) in the assay with SK-MEL-28 melanoma; 0.604% (active) in the assay on SK-MEL-2 melanoma; 15.8% in the assay with EKVX NSCLC; 8.57% (active) in the assay on SN12C renal; 11.4% in the assay with UO-31 renal; 22.3% in the assay on TK-10 renal. The growth is 15.2% in the assay with ACHN renal; 53.9% with CAKI-1 renal; -20.2% (active) with A498 renal; 28.1% with CCRF-CEM leukemia; 13.2% in the assay on MOLT-4 leukemia.
As to `Cc1c2ccccc2c(C)c2c1ccc1ccccc12`, the growth in the assay with HCT-15 colon was 90.3%; with SNB-75 CNS it was 88.1%; in the assay with SNB-19 CNS, 103%; in the assay with U251 CNS, 94.5%; with PC-3 prostate it was 83%; with UACC-62 melanoma, 80.5%. In addition, the growth is 64.3% in the assay with LOX IMVI melanoma; 98.6% in the assay on SK-MEL-2 melanoma; 88.7% in the assay with EKVX NSCLC; 80.3% in the assay on UO-31 renal; 111% in the assay with TK-10 renal; 97.2% with ACHN renal. Moreover, the figures for the growth in the assay on CAKI-1 renal, with A498 renal and in the assay on CCRF-CEM leukemia were 89%, 81.1% and 88.9%, respectively.
On to `NC(N)=N/N=C/c1ccc([N+](=O)[O-])o1`, for which the growth was 68.1% in the assay with HCT-15 colon; 106% in the assay on SNB-75 CNS; 99.9% with SNB-19 CNS; 80.8% in the assay with U251 CNS; 90.4% in the assay with SK-MEL-5 melanoma; 92.9% in the assay on UACC-62 melanoma. Besides, the growth with LOX IMVI melanoma is 82.1%; in the assay with SK-MEL-28 melanoma it was 114%; in the assay with SK-MEL-2 melanoma, 83.4%; in the assay on EKVX NSCLC, 122%; with SN12C renal, 86.6%; in the assay on UO-31 renal it was 88.8%. Moreover, the growth is 115% in the assay with TK-10 renal; 92.8% in the assay on ACHN renal; 106% with CAKI-1 renal; 105% in the assay with A498 renal; 87.9% in the assay on CCRF-CEM leukemia; 103% in the assay with MOLT-4 leukemia.
Take `CCN(CC)CCOc1ccc(-c2nc3cc(Cl)ccc3s2)cc1`: the growth is -71.9% (active) in the assay on HCT-15 colon; -0.875% (active) with SNB-75 CNS; 40.7% in the assay with SNB-19 CNS; -3.49% (active) in the assay with U251 CNS; -38.5% (active) with SK-MEL-5 melanoma; -86.9% (active) in the assay with UACC-62 melanoma. In addition, the growth with LOX IMVI melanoma was -86.5% (active); in the assay with SK-MEL-2 melanoma, 80.2%; with EKVX NSCLC, 57.3%; with SN12C renal, 36%; in the assay with UO-31 renal, -46.7% (active); in the assay on TK-10 renal, 8.65% (active). Further, the growth with ACHN renal was 10.3%; in the assay on CAKI-1 renal it was 11.9%; in the assay on A498 renal, -0.459% (active); in the assay with CCRF-CEM leukemia, 4.45% (active); with MOLT-4 leukemia, -79.3% (active).
In the case of `COC(=O)c1nc(=S)[nH]c(C(=O)OC)c1C(=O)c1ccc2ccccc2c1`, the growth in the assay on HCT-15 colon was 99.2%; in the assay on SNB-75 CNS, 84.5%; in the assay on SNB-19 CNS, 94.7%; in the assay on U251 CNS, 97.6%; in the assay with PC-3 prostate it was 93.5%; with UACC-62 melanoma it was 89.4%. The growth was 94.7% in the assay with LOX IMVI melanoma; 106% with SK-MEL-28 melanoma; 104% in the assay with SK-MEL-2 melanoma; 103% in the assay on EKVX NSCLC; 97.2% in the assay on SN12C renal; 81% with UO-31 renal. The growth was 109% in the assay with TK-10 renal; 101% with ACHN renal; 86.2% in the assay with CAKI-1 renal; 119% in the assay on A498 renal; 102% in the assay on CCRF-CEM leukemia; 103% in the assay on MOLT-4 leukemia.
Take `CCC(c1cccc(O)c1)C(CC)c1cccc(O)c1` (centres undefined): the growth was 49% with HCT-15 colon; 42.7% in the assay with SNB-75 CNS; 45.5% in the assay with U251 CNS; 56.4% in the assay on PC-3 prostate; 32.3% in the assay with SK-MEL-5 melanoma; 30.1% in the assay on UACC-62 melanoma. Moreover, the growth was 57.8% with LOX IMVI melanoma; 71.8% in the assay on SK-MEL-2 melanoma; 64.1% in the assay on EKVX NSCLC; 68.5% with SN12C renal; 64.1% in the assay on UO-31 renal; 80% with TK-10 renal. The growth is 75.1% in the assay on ACHN renal; 66.4% with CAKI-1 renal; 70.8% with A498 renal; 49.8% in the assay on CCRF-CEM leukemia; 33.7% with MOLT-4 leukemia.
Consider `CCCCCCC(C)c1ccccc1O` (centres undefined) (tested in a mixture with another compound), for which the growth in the assay with HCT-15 colon was 105%; in the assay on SNB-75 CNS, 128%; in the assay on SNB-19 CNS, 106%; with U251 CNS, 104%; in the assay on UACC-62 melanoma it was 99.6%; with LOX IMVI melanoma it was 95.8%. Further, the growth was 123% with SK-MEL-2 melanoma; 110% in the assay with EKVX NSCLC; 106% in the assay on SN12C renal; 99.1% with UO-31 renal; 119% in the assay on TK-10 renal; 110% with ACHN renal. The figures for the growth in the assay on CAKI-1 renal and in the assay on CCRF-CEM leukemia were 90.1% and 99.1%, respectively.
As for `O=C(Nc1ccc(F)cc1)ON=C1CCCCC1`, the growth in the assay on HT29 colon was 103% [100 µM]; in the assay on SNB-75 CNS, 85% [100 µM]; in the assay on SNB-19 CNS it was 94% [100 µM]; in the assay on U251 CNS, 102% [100 µM]; in the assay with PC-3 prostate, 89.5% [100 µM]; with SK-MEL-5 melanoma, 99.6% [100 µM]. Also, the growth in the assay on UACC-62 melanoma was 54.5% [100 µM]; in the assay on LOX IMVI melanoma, 88.2% [100 µM]; in the assay with SK-MEL-28 melanoma it was 108% [100 µM]; in the assay on SK-MEL-2 melanoma, 102% [100 µM]; in the assay with EKVX NSCLC it was 111% [100 µM]; in the assay with UO-31 renal, 92.2% [100 µM]. Further, the growth with TK-10 renal is 101% [100 µM]; in the assay on ACHN renal, 97.9% [100 µM]; with CAKI-1 renal it was 79.3% [100 µM]; with A498 renal it was 95.2% [100 µM]; with CCRF-CEM leukemia, 97.2% [100 µM]; with MOLT-4 leukemia, 95.3% [100 µM].

(Values after PubChem BioAssay (NCI).)
